This is part of a sample that, as a whole, favours compounds with a hit. Of some 83,000 tested, about 20% had one in any assay.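 Each cell line was grown in a 96-well plate and treated with one concentration of compound for 48 hours. Values below 10 were considered active.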 A number with no mark means an inactive call. The source made the active and inactive calls.
Assays:
Assay in all cases: NCI-60 one-dose screen, 48 h (100 = growth as untreated, 0 = no growth, -100 = all killed)
Settings in all cases: 10 µM unless noted
[1] = system: NCI-H23 lung
[2] = system: NCI-H226 lung
[3] = system: NCI-H322M lung
[4] = system: HOP-62 NSCLC
[5] = system: NCI-H460 lung
[6] = system: HOP-92 NSCLC
[7] = system: NCI-H522 lung
[8] = system: A549/ATCC NSCLC
[9] = system: 786-0 renal
[10] = system: COLO 205 colon

## Cc1cccc(-n2c(C)nc3ccc(NC(=O)NCCCl)cc3c2=O)c1
[1]
  growth: 86.8%
[2]
  growth: 95.3%
[3]
  growth: 105%
[4]
  growth: 96%
[5]
  growth: 100%
[6]
  growth: 86%
[7]
  growth: 98.9%
[8]
  growth: 101%
[9]
  growth: 93.5%
[10]
  growth: 104%

## COc1cccc2cc(-c3cc4ccccc4[nH]3)c(=NC(=O)c3ccc(Cl)cc3)oc12
[1]
  growth: 40.2%
[2]
  growth: 83.2%
[3]
  growth: 93.3%
[4]
  growth: 57.7%
[5]
  growth: 85.3%
[6]
  growth: -0.489% (active)
[7]
  growth: 9.69% (active)
[8]
  growth: 65.5%
[9]
  growth: 69.5%
[10]
  growth: 100%

## CCCCCC(=O)OCc1ccccc1
[1]
  growth: 102%
[2]
  growth: 103%
[3]
  growth: 102%
[4]
  growth: 97%
[5]
  growth: 109%
[6]
  growth: 96.3%
[7]
  growth: 85.7%
[8]
  growth: 106%
[9]
  growth: 96.9%
[10]
  growth: 106%

## FC(F)(F)c1cccc(-n2nnc3cnc(Nc4ccc(N5CCCCC5)cc4)nc32)c1
[1]
  growth: 66.5%
[2]
  growth: 92.4%
[3]
  growth: 90.7%
[4]
  growth: 98.1%
[5]
  growth: 12.6%
[6]
  growth: 110%
[7]
  growth: 2.95% (active)
[8]
  growth: 20.9%
[9]
  growth: 25.3%
[10]
  growth: 77.2%

## NS(=O)(=O)c1ccc(CN2C(=O)c3cccc4cccc(c34)C2=O)cc1
[1]
  growth: 107%
[2]
  growth: 86.1%
[3]
  growth: 93%
[4]
  growth: 81.8%
[5]
  growth: 110%
[6]
  growth: 82.7%
[7]
  growth: 89.9%
[8]
  growth: 92.1%
[9]
  growth: 99.2%
[10]
  growth: 99.4%

## COc1ccc(OC)c(/C=C2\Oc3cc(OCCN4CCCC4)ccc3C2=O)c1
[1]
  growth: 87.7%
[2]
  growth: 104%
[3]
  growth: 97.4%
[4]
  growth: 87.2%
[5]
  growth: 99.1%
[6]
  growth: 92.3%
[7]
  growth: 103%
[8]
  growth: 103%
[9]
  growth: 93.9%
[10]
  growth: 97.9%

## CN(C)c1ccc(-c2ccc(-c3ccc(C(=N)N)cn3)o2)cc1
[1]
  growth: 20.9%
[2]
  growth: 21.3%
[3]
  growth: -0.109% (active)
[4]
  growth: -69.8% (active)
[5]
  growth: -86.8% (active)
[6]
  growth: -61.2% (active)
[7]
  growth: -72.9% (active)
[8]
  growth: -48.7% (active)
[9]
  growth: -66.6% (active)
[10]
  growth: -93.7% (active)

## COC1=CC(c2ccc[nH]2)=N/C1=C\c1[nH]c(C)c(C(=O)CCC(=O)Oc2ccc3c(c2)CCC2C3CC[C@]3(C)[C@@H](O)CC[C@@H]23)c1C (stereo not given in full)
[1]
  growth: 18.4%
[2]
  growth: 15.5%
[3]
  growth: 42.7%
[4]
  growth: 12.4%
[5]
  growth: 1.58% (active)
[6]
  growth: -45.2% (active)
[7]
  growth: -58.9% (active)
[8]
  growth: -10.9% (active)
[9]
  growth: -46.3% (active)
[10]
  growth: 31.5%

## Nc1c(C(=O)Nc2cccc(Cl)c2Cl)sc2nc3c(cc12)C(=O)CCC3
[1]
  growth: 76.1%
[2]
  growth: 87%
[3]
  growth: 76.7%
[4]
  growth: 95.3%
[5]
  growth: 20%
[6]
  growth: 91.5%
[7]
  growth: 12.5%
[8]
  growth: 37.5%
[9]
  growth: 92.4%
[10]
  growth: 25.8%

## CCNC(=O)C1CCCN1C(=O)C(CCCN=C(N)N)NC(=O)C(CC(C)C)NC(=O)C(CC(C)C)NC(=O)C(Cc1ccc(O)cc1)NC(=O)C(CO)NC(=O)C(Cc1c[nH]c2ccccc12)NC(=O)C(Cc1cnc[nH]1)NC(=O)C1CCC(=O)N1 (stereo not given)
[1]
  growth: 87.8%
[2]
  growth: 111%
[3]
  growth: 119%
[4]
  growth: 96.8%
[5]
  growth: 107%
[6]
  growth: 92%
[7]
  growth: 74.1%
[8]
  growth: 81.6%
[9]
  growth: 104%
[10]
  growth: 94.9%

## COc1cc2c(cc1OCCCCn1c(-c3cc(=O)c4ccccc4o3)nc3ccccc31)N=C[C@@H]1CCCN1C2=O
[1]
  growth: 101%
[2]
  growth: 101%
[3]
  growth: 108%
[4]
  growth: 105%
[5]
  growth: 112%
[6]
  growth: 66.5%
[7]
  growth: 66.7%
[8]
  growth: 90.5%
[9]
  growth: 108%
[10]
  growth: 104%

## c1cncc(CNc2ccccc2-c2nnc(Nc3ccc4c(c3)OCCO4)o2)c1
[1]
  growth: 20.9%
[2]
  growth: 7.4% (active)
[3]
  growth: 49.6%
[4]
  growth: 32.5%
[5]
  growth: 4.61% (active)
[6]
  growth: 136%
[7]
  growth: -28.3% (active)
[8]
  growth: 31.8%
[9]
  growth: 42.4%
[10]
  growth: -21.9% (active)

## CCN(Cc1ccc(CN(CC)C(=O)C(Br)Br)cc1)C(=O)C(Br)Br
[1]
  growth: 43.3%
[2]
  growth: 59.1%
[3]
  growth: 26.3%
[4]
  growth: 74.8%
[5]
  growth: 2.41% (active)
[6]
  growth: 60.7%
[7]
  growth: 32.5%
[8]
  growth: 25.2%
[9]
  growth: 59.4%
[10]
  growth: 3.56% (active)

## Cc1nc(Nc2cccnc2)sc1C(=O)/C=C/c1ccc(F)cc1
[1]
  growth: 82.3%
[2]
  growth: 55.7%
[3]
  growth: 47.9%
[4]
  growth: 30.4%
[5]
  growth: 59.8%
[6]
  growth: 88.6%
[7]
  growth: 52%
[8]
  growth: 25.2%
[9]
  growth: 13.8%
[10]
  growth: 56.4%

## COc1cc(NCCCN=C(N)NC(N)=NC(C)C)c2ncccc2c1
[1]
  growth: 34.7%
[2]
  growth: 92%
[3]
  growth: 52%
[4]
  growth: 96.2%
[5]
  growth: 91.9%
[6]
  growth: 36.9%
[7]
  growth: -13.1% (active)
[8]
  growth: 78.6%
[9]
  growth: 98.8%
[10]
  growth: -1.53% (active)

## COc1cccc(NC(=O)c2sc3nc4c(cc3c2N)CCCC4)c1
[1]
  growth: 32.3%
[2]
  growth: 57.2%
[3]
  growth: 38.9%
[4]
  growth: 27.7%
[5]
  growth: 12%
[6]
  growth: 43.6%
[7]
  growth: 4.31% (active)
[8]
  growth: 17.4%
[9]
  growth: 34.3%
[10]
  growth: 49.2%

## CCN(C(=O)c1cc2ccccc2[nH]1)[C@H]1CCC[C@@H](NCc2ccc(OC)cc2)C1
[1]
  growth: 89.8%
[2]
  growth: 107%
[3]
  growth: 76.1%
[4]
  growth: 86.2%
[5]
  growth: 103%
[6]
  growth: 81%
[7]
  growth: 95.6%
[8]
  growth: 98.7%
[9]
  growth: 97%
[10]
  growth: 87.6%

## COc1ccc(C2CC(c3cccs3)=NN2c2ccc(S(=O)(=O)NC(=O)NCc3cccc(OC)c3)cc2)cc1 (stereo not given)
[1]
  growth: 97.6%
[2]
  growth: 110%
[3]
  growth: 102%
[4]
  growth: 81%
[5]
  growth: 109%
[6]
  growth: 87.1%
[7]
  growth: 87.3%
[8]
  growth: 5.45% (active)
[9]
  growth: 101%
[10]
  growth: -63.5% (active)

## Cc1cc(Nc2nc(-c3ccncc3)nc3ccccc23)n[nH]1
[1]
  growth: 80.2%
[2]
  growth: 79.1%
[3]
  growth: 75.7%
[4]
  growth: 95.1%
[5]
  growth: 66.1%
[6]
  growth: 54.9%
[7]
  growth: 58.7%
[8]
  growth: 41.9%
[9]
  growth: 48.2%
[10]
  growth: 31.7%

## CC(=O)Nc1ccc(S(=O)(=O)N2C(=O)CCC2C(=O)Nc2ccc(Br)cc2)cc1 (stereo not given)
[1]
  growth: 21.9%
[2]
  growth: 50.2%
[3]
  growth: 31.8%
[4]
  growth: 45.6%
[5]
  growth: 21.2%
[6]
  growth: 11.8%
[7]
  growth: -7.58% (active)
[8]
  growth: 22.3%
[9]
  growth: 57.8%
[10]
  growth: 6.33% (active)

## CN(C)C1CCC(NC2=CC(=O)C=CC2=O)CC1 (stereo not given)
[1]
  growth: 110%
[2]
  growth: 116%
[3]
  growth: 102%
[4]
  growth: 116%
[5]
  growth: 109%
[6]
  growth: 118%
[7]
  growth: 90.2%
[8]
  growth: 106%
[9]
  growth: 121%
[10]
  growth: 128%

## CCN1C(=O)N[C@H]2[C@@H]3NC(=O)c4ccc(Cl)n4[C@@H]3C[C@]21O
[1]
  growth: 6.06% (active)
[2]
  growth: 5.43% (active)
[3]
  growth: 11.7%
[4]
  growth: -4.56% (active)
[5]
  growth: 2.06% (active)
[6]
  growth: 3.95% (active)
[7]
  growth: -26.9% (active)
[8]
  growth: 9.08% (active)
[9]
  growth: -4.85% (active)
[10]
  growth: -29.5% (active)

## CCN1C(=O)N(CC)C2C1NN=c1s/c(=C\c3cccc(F)c3)c(=O)n12 (stereo not given)
[1]
  growth: 33.9%
[2]
  growth: 105%
[3]
  growth: 49.6%
[4]
  growth: 42.2%
[5]
  growth: 1.33% (active)
[6]
  growth: 29.6%
[7]
  growth: -0.955% (active)
[8]
  growth: 27%
[9]
  growth: 12.2%
[10]
  growth: -5.47% (active)

## Cc1cc(Cl)ccc1OC(C)C(=O)Nc1nnc(C2CC2)s1 (stereo not given)
[1]
  growth: 76.7%
[2]
  growth: 98.5%
[3]
  growth: 124%
[4]
  growth: 94.7%
[5]
  growth: 114%
[6]
  growth: 81.3%
[7]
  growth: 94.6%
[8]
  growth: 86.3%
[9]
  growth: 92.7%
[10]
  growth: 105%

## O=C(c1ccncc1)N1N=C(c2ccc(Cl)cc2)CC1c1c[nH]c2ccccc12 (stereo not given)
[1]
  growth: 85.9%
[2]
  growth: 82.7%
[3]
  growth: 96.3%
[4]
  growth: 75.1%
[5]
  growth: 96.8%
[6]
  growth: 94.7%
[7]
  growth: 80.8%
[8]
  growth: 95%
[9]
  growth: 104%
[10]
  growth: 97.9%

## O=c1c2cccc3c(Nc4ccc(F)cc4)ccc(c32)c2nc3ccccc3n12
[1]
  growth: 83.8%
[2]
  growth: 92.7%
[3]
  growth: 67.8%
[4]
  growth: 87.5%
[5]
  growth: 77.9%
[6]
  growth: 53.2%
[7]
  growth: 82%
[8]
  growth: 96.1%
[9]
  growth: 97.5%
[10]
  growth: 84.5%

## COC(=O)CCCCCCN=Cc1c(O)c(O)c(C(C)C)c2cc(C)c(-c3c(C)cc4c(C(C)C)c(O)c(O)c(C=NCCCCCCC(=O)OC)c4c3O)c(O)c12
[1]
  growth: 19.5%
[2]
  growth: 77.3%
[3]
  growth: 45.2%
[4]
  growth: 24%
[5]
  growth: 6.7% (active)
[6]
  growth: 7.71% (active)
[7]
  growth: -6.49% (active)
[8]
  growth: 29.7%
[9]
  growth: 29%
[10]
  growth: 15.7%
